NSD2 inh – blocks human histone methyltransferase NSD2. O96028. NSD2 peptide methylation, AlphaScreen, 120 min. inhibition, % at 12.5 µM. 310,000 tested, 0.54% active. AID 743445; in the data active means inhibition above about 50%
Casp6 inh – caspase-6 (human) enzyme inhibition; P55212; purified caspase-6, Z-VEID-R110 cleavage fluorescence; inhibition, % at 12.5 µM; 350,000 tested, 0.53% active; AID 686996;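 active means mean inhibition across replicates at least about 35%, with every replicate also reaching that limit, limit read from the data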
SIRT5 block – inhibitors of human sirtuin-5 desuccinylase | Purified SirT5, succinyl-peptide AMC, trypsin-coupled fluorescence | AID 652115 | inhibition, % at 15 µM | 330,000 tested, 1.1% active | Q9NXA8; in the data active means inhibition above about 15%
Target sequence (Q9NXA8 whole entry, looked up): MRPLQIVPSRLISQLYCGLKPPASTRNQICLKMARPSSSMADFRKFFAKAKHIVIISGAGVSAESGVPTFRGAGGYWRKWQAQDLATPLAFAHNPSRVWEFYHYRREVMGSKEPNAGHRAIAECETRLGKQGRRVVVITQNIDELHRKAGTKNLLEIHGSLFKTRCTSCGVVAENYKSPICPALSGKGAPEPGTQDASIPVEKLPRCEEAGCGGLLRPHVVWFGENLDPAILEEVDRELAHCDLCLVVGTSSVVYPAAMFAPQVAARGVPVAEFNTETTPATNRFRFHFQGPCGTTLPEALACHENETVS
SUMO HTRF inh – SUMOylation inhibition; HTRF SUMOylation assay, SAE1/SAE2 + UBC9, in vitro; inhibition, % at 35 µM; 290,000 tested, 0.36% active; in the data active means inhibition above about 50%, passing the limit was not always enough
Target sequence (P63279 whole entry, looked up): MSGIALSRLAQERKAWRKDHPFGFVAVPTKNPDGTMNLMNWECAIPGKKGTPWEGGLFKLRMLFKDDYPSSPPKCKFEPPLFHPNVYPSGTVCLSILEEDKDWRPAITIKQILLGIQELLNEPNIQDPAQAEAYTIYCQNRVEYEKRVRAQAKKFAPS
Large screens that a line does not name were inactive. Hits are enriched below; roughly 1.6% of the tested compounds scored in any of these assays.

O=c1cc(CSc2nnnn2-c2ccc(O)cc2)nc2sccn12	SIRT5 block 38
CCOc1cc(/C=C2\C(=O)N(c3cccc(C(=O)O)c3)N=C2C(F)(F)F)ccc1OCC(=O)Nc1ccccc1OC	SUMO HTRF inh 73 (no result: NSD2 inh, Casp6 inh, SIRT5 block)
CCCn1c(=O)c2sccc2n2c(CCCC(=O)NCc3cccnc3)nnc12	none
O=C1CC2(CCCCC2)Oc2ccccc21	SIRT5 block 31 (no result: NSD2 inh, SUMO HTRF inh)
NS(=O)(=O)c1ccc(-c2ccc(/C=C3\C(=O)Nc4ccccc43)o2)cc1	none (no result: NSD2 inh, Casp6 inh, SIRT5 block)
CC(OC(=O)C1=Cc2ccccc2OC1)C(=O)NC1CCCC1 (stereo unspecified)	none
Cc1nnc(NC(=O)CSc2ccc(-c3ccco3)nn2)s1	Casp6 inh 35
C[C@H](CO)N1C[C@H](C)[C@H](CN(C)Cc2ccc(C(=O)O)cc2)Oc2ccc(NS(=O)(=O)c3ccccc3)cc2CC1=O	none (no result: NSD2 inh, SUMO HTRF inh)
CN1CCN(C2CN(Cc3cn(Cc4ccccc4C(F)(F)F)nn3)S(=O)(=O)C2)CC1 (stereo unspecified)	none (no result: NSD2 inh, SUMO HTRF inh)
O=C(O)C[C@H]1C[C@@H]2c3cc(NC(=O)NC4CCCC4)ccc3O[C@@H]2[C@H](CO)O1	none (no result: NSD2 inh, SUMO HTRF inh)
CCOC(=O)COc1ccc(Br)cc1/C=C/c1[nH]c(=O)[nH]c(=O)c1[N+](=O)[O-]	Casp6 inh 40
CN1c2ccc(C3=CCCCC3)cc2[C@H]2[C@H](CCN2C(=O)C2CCCCC2)[C@@H]1CO	none (no result: NSD2 inh, SUMO HTRF inh)
COc1ccc2c3c([nH]c2c1)[C@@H](CO)N(C(=O)C1CCCCC1)CC31CN(C(=O)NC(C)C)C1	none (no result: NSD2 inh, SUMO HTRF inh)
CCOc1ccccc1Oc1c(C)oc2c(CN3CCN(C)CC3)c(O)ccc2c1=O	SUMO HTRF inh 50 (no result: Casp6 inh, SIRT5 block)
CO[C@@H]1CN(C)C(=O)c2ccc(NC(=O)c3cnccn3)cc2OC[C@@H](C)NC[C@@H]1C	none (no result: NSD2 inh, SUMO HTRF inh)
C[C@H]1CN([C@@H](C)CO)S(=O)(=O)c2ccc(-c3cccc(C(=O)N(C)C)c3)cc2O[C@@H]1CN(C)C(=O)Cc1ccccn1	none (no result: NSD2 inh, SUMO HTRF inh)
CS(=O)(=O)C1=NSC2=NC(=O)/C(=C\c3ccc(OS(=O)(=O)c4ccccc4)cc3)C(=N)N21	SIRT5 block 17
CN(C)CC(=O)N[C@@H]1CC[C@@H](CCNC(=O)Nc2ccc(C(F)(F)F)cc2)O[C@@H]1CO	SIRT5 block 17 (no result: NSD2 inh, SUMO HTRF inh)
COc1ccc(S(=O)(=O)N(C)C[C@@H]2Oc3cc(C#CC4CCCC4)ccc3S(=O)(=O)N([C@@H](C)CO)C[C@H]2C)cc1	SIRT5 block 16 (no result: NSD2 inh, SUMO HTRF inh)
Cc1nn(CCc2nc(-c3ccco3)cs2)c2[nH]c(=O)cc(C(F)(F)F)c12	Casp6 inh 49, SIRT5 block 16
COc1ccccc1NC(=O)N[C@@H]1CC[C@H](CCNS(=O)(=O)c2ccc(F)cc2)O[C@H]1CO	none (no result: NSD2 inh, SUMO HTRF inh)
CN(C(=O)CSc1nc2ccccc2o1)C1CCS(=O)(=O)C1 (stereo unspecified)	SIRT5 block 16 (no result: SUMO HTRF inh)
C/C(CC(=O)N1CCN(C=O)CC1)=N\NC(=O)c1ccc([N+](=O)[O-])cc1	none
Cc1ccccc1-c1ccc([C@H]2[C@@H](CO)N3CCCCN(C(=O)Nc4ccccc4)C[C@@H]23)cc1	none (no result: NSD2 inh, SUMO HTRF inh)
CCOc1ccc2nc(SCC(=O)Nc3cc(C)on3)c(C)cc2c1	SIRT5 block 81
O=C(O)c1ccc(Nc2nc(-c3ccc([N+](=O)[O-])cc3)nc3ccccc23)cc1	SIRT5 block 24
COCC#Cc1cnc2c(c1)C(=O)N([C@H](C)CO)C[C@@H](C)[C@H](CN(C)C)O2	none (no result: NSD2 inh, SUMO HTRF inh)
COc1ccc(S(=O)(=O)N(C)C[C@H]2OCc3ccccc3-c3c(n(C)c4ccccc34)C(=O)N([C@H](C)CO)C[C@@H]2C)cc1	none (no result: NSD2 inh, SUMO HTRF inh)
CC1=Nc2ccccc2/C1=C/c1sc(=S)n(-c2cccc(C(=O)O)c2)c1O	SIRT5 block 17
Cc1cc(C)cc(CSCC(=O)N/N=C/c2ccc(OCC(=O)NCc3ccco3)cc2)c1	SIRT5 block 20
Cc1[nH][nH]c(=O)c1C(c1ccccc1[N+](=O)[O-])C(C#N)C#N (stereo unspecified)	none
CO[C@@H]1CN(C)C(=O)c2ccc(NC(=O)c3cc(C)on3)cc2OC[C@@H](C)N(S(=O)(=O)c2cccc(C)c2)C[C@H]1C	none (no result: NSD2 inh, SIRT5 block, SUMO HTRF inh)
